Screening data (PubChem BioAssay)
LmPK inh: LmPK (Leishmania mexicana) enzyme inhibition. purified LmPK, Kinase-Glo ATP luminescence, 1 h. Potency, µM (series often up to 57.5 µM), for inactives: at the top dose activity change, negative = inhibition, hits mostly inhibitors. 290,000 tested, 0.37% active. AID 1721; note: potency is the fitted concentration of half-maximal effect; % is set by controls: 0 for no effect and ±100 for the full control effect
Target sequence (Q27686 whole entry, looked up): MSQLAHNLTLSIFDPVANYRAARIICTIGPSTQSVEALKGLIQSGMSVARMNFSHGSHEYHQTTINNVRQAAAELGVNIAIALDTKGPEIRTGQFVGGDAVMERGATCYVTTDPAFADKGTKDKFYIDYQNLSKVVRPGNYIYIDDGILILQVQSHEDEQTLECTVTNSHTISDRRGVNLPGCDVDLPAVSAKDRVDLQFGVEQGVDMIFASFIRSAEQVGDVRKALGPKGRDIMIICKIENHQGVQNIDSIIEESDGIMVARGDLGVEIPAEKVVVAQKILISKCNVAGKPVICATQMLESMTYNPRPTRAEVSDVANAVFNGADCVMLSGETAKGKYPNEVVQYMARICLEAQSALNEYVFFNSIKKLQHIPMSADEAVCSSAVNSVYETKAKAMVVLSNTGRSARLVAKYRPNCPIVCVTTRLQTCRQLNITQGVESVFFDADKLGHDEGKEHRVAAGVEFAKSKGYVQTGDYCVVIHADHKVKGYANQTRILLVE
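Purified LmPK (0.1 nM) converted ADP (0.1 mM) to ATP with PEP (0.5 mM) in imidazole buffer pH 7.2 with KCl and MgCl2, 1 h at room temperature. ATP was read by Kinase-Glo luminescence; data normalized to uninhibited and no-enzyme controls.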
RE007 growth inh: less growth of the S. pombe RE007 Vpr strain. AID 651644. 360,000 tested, 0.21% active. S. pombe RE007 Vpr strain, BacTiter-Glo ATP luminescence, 24 h. Potency, µM (series often up to 92.2 µM), for the others: top-dose activity change, negative = less growth, hits mostly inhibitors; active = well fitted falling curve with a large enough effect; inconclusive = small, poorly fitted or top-dose-only effect; inactive = no such curve, though single readings can be large or run the other way; note: potency is the fitted concentration of half-maximal effect; % is set by controls: 0 for no effect and ±100 for the full control effect; nearly all actives have a fitted effect of over 50% in size
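Fission yeast RE007 carrying one integrated HIV-1 vpr copy, seeded at OD 0.01 in PMG+AL medium with 23 nL pinned compound. Grown 24 h at 30 degrees; viability read by BacTiter-Glo luminescence after 5 min.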
TbPYK inhibitor: inhibitors of Trypanosoma brucei pyruvate kinase; Q57TT1; AID 624173; TbPYK enzyme, Kinase-Glo Plus ATP luminescence, 45 min; Potency, µM (doses to about 76.8 µM), for the others: at the highest dose activity, negative = inhibition, usual class: inhibitors; 410,000 tested, 0.12% active; note: potency is the fitted concentration of half-maximal effect; % is set by controls: 0 for no effect and ±100 for the full control effect; nearly all actives have a fitted effect of over 50% in size
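Readout: single end-point luminescence (Kinase-Glo Plus, 10 min). Reaction conditions were TbPYK/substrate plus 130 uM ADP, 45 min at RT, pH 7.2 TEA buffer. No-enzyme wells served as controls, and data were normalized before concentration-response fitting.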
SARS PLpro yeast-1: blocks SARS-CoV papain-like protease in a yeast assay | S. cerevisiae expressing SARS-CoV PLpro, growth rescue | Potency, µM (series often up to 32.9 µM), for inactives: top-dose activity, positive = growth rescue, most hits filed as activators | 330,000 tested, 0.19% active; calls by dose curve; note: potency is the fitted concentration of half-maximal effect; 0% is about no effect; nearly all actives have a fitted effect of over 55% in size
FBPA Giardia inh: Giardia lamblia aldolase inhibition. A8B2U2. AID 2451. Potency, µM (doses to about 59.6 µM), without a hit: at the highest dose activity, negative = inhibition, hits mostly inhibitors. 290,000 tested, 0.71% active. purified Giardia FBPA; note: potency is the fitted concentration of half-maximal effect; % is set by controls: 0 for no effect and ±100 for the full control effect; nearly all actives have a fitted effect of over 55% in size
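Giardia FBPA (40 nM reagent) was preincubated 10 min at RT with compound (up to 57.5 uM final), then substrate plus GAPDH/TPI/NAD/arsenate coupling system with diaphorase/resazurin was added; resorufin fluorescence (525/598 nm) was read after 20 min.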
SARS PLpro yeast-2: Inhibits SARS-CoV PLP in yeast, hit validation. yeast expressing SARS-CoV PLpro, growth phenotype rescue. 1,000 tested, 19% active. shares compounds with SARS PLpro yeast-1. calls only; call rule not given here
Numbers without * were called inactive; [ ] = another dose, or the depositor's remark. In the library only some 1.1% were active in any assay of this set; here they are far more common. Unless noted, calls come from the whole dose curve; as a rule, active = well fitted curve in the direction sought with a large enough effect; inconclusive = small, poorly fitted or top-dose-only effect, or another doubt; inactive = no such curve, though single readings can be large; an effect the other way counts as inactive or inconclusive.

How did CCCCN(C)Cc1c(C)[nH]c2ccc(OCC)cc2c1=O do in these assays?
LmPK inh: -2.9%; RE007 growth inh: -5.4%; TbPYK inhibitor: 1.3%; SARS PLpro yeast-1: inconclusive; FBPA Giardia inh: 2.2%; SARS PLpro yeast-2: inactive

What do the screens show for `CCCN1C(=O)SC(CC(=O)Nc2ccccc2C)C1=O` (stereo unspecified)?
LmPK inh: -0.1%; RE007 growth inh: 2.6%; TbPYK inhibitor: 3.2%; SARS PLpro yeast-1: inconclusive; FBPA Giardia inh: 5.2%; SARS PLpro yeast-2: inactive

What do the screens show for `C(=C\c1ccccc1)/CNn1cnnc1`?
LmPK inh: 6.4%; RE007 growth inh: 3.0%; TbPYK inhibitor: 0.7%; SARS PLpro yeast-1: inconclusive; FBPA Giardia inh: 4.5%; SARS PLpro yeast-2: inactive

What do the screens show for `COc1cccc(C(=O)Nc2nc(-c3ccccc3)c(-c3ccccc3)o2)c1`?
LmPK inh: 7.7%; RE007 growth inh: 4.4%; TbPYK inhibitor: 2.6%; SARS PLpro yeast-1: inconclusive; FBPA Giardia inh: 8.7%; SARS PLpro yeast-2: active

Results for Cc1ccc(CNC(=O)CCCc2nnc3n(CC(C)C)c(=O)c4sccc4n23)cc1 ?
TbPYK inhibitor: -2.2%

Results for COCCCNC(=O)c1c(NC(=O)C2COc3ccccc3O2)sc2c1CCCC2 (stereo unspecified) ?
LmPK inh: -0.3%; RE007 growth inh: 3.9%; TbPYK inhibitor: 1.5%; SARS PLpro yeast-1: inconclusive; FBPA Giardia inh: 1.6%; SARS PLpro yeast-2: inactive

How did COC(=O)c1ccc(NC(=O)c2cc(S(=O)(=O)N3CCOCC3)cn2C)cc1 do in these assays?
TbPYK inhibitor: 0.0%

Results for O=C(CSc1nnc(Cn2c(=O)sc3ccccc32)n1-c1ccccc1)N1CCCC1 ?
LmPK inh: 4.8%; RE007 growth inh: -3.8%; TbPYK inhibitor: -7.7%; SARS PLpro yeast-1: inconclusive; FBPA Giardia inh: 4.1%; SARS PLpro yeast-2: inactive

What do the screens show for `CCOC(=O)/C(C#N)=C/c1c(OCC)n(CC)c2ccccc12`?
LmPK inh: 0.4%; RE007 growth inh: 4.5%; TbPYK inhibitor: -6.1%; SARS PLpro yeast-1: 12.6µM*; FBPA Giardia inh: -3.2%; SARS PLpro yeast-2: inactive

What do the screens show for `COc1ccc(C)cc1-n1c(SCC(=O)NCc2ccco2)nc2c([nH]c3ccccc32)c1=O`?
TbPYK inhibitor: 5.1%

How did O=C(CN1C(=O)/C(=C/c2ccco2)SC1=S)Nc1ccc(O)c(C(=O)O)c1 do in these assays?
LmPK inh: 17.1%; RE007 growth inh: 1.3%; TbPYK inhibitor: -3.5%; SARS PLpro yeast-1: 1.0%

Results for Oc1c(C=C2N=c3ccccc3=N2)sc(=S)n1-c1ccc(F)cc1 ?
LmPK inh: 1.1%; RE007 growth inh: 15.1%; TbPYK inhibitor: -7.9%; SARS PLpro yeast-1: 4.5%; FBPA Giardia inh: 6.9%

Results for C[C@@H]1O[C@@H](O[C@H]2C[C@@H](O)[C@]3(CO)[C@H]4[C@H](O)C[C@]5(C)[C@@H](C6COC(=O)C6)CC[C@]5(O)[C@@H]4CC[C@]3(O)C2)[C@H](O)[C@H](O)[C@H]1O (stereo partly specified) ?
LmPK inh: 9.9%; RE007 growth inh: 1.2%[18.4 µM]; TbPYK inhibitor: 4.5%; SARS PLpro yeast-1: inconclusive; FBPA Giardia inh: 7.5%; SARS PLpro yeast-2: inactive

Results for Cc1ccc2c(=O)cc(C(=O)Nc3ccc(S(=O)(=O)N4CCCCC4)cc3)oc2c1 ?
TbPYK inhibitor: -1.6%

What do the screens show for `O/N=C/c1ccccc1OCc1ccc(Cl)cc1`?
LmPK inh: 1.4%; RE007 growth inh: -17.6%; TbPYK inhibitor: 3.7%; SARS PLpro yeast-1: -28.1%; FBPA Giardia inh: 1.7%

Results for Cc1c(/C=N\NC(=O)c2ccc(F)cc2)cnn1C ?
LmPK inh: -2.0%; RE007 growth inh: 4.3%; TbPYK inhibitor: -11.2%; SARS PLpro yeast-1: 1.0%; FBPA Giardia inh: -1.7%

Results for CCC(N)CCc1c[nH]c2ccccc12 (stereo unspecified) ?
TbPYK inhibitor: -9.1%[157 µM]

What do the screens show for `CN(C)NC(=S)Nc1ccc(Cl)cc1`?
LmPK inh: 3.4%; RE007 growth inh: -8.3%; TbPYK inhibitor: -3.9%; SARS PLpro yeast-1: 11.2µM*; FBPA Giardia inh: -11.8%; SARS PLpro yeast-2: active

How did COc1cccc(C(=O)Nc2nc3c(s2)CCCC3)c1 do in these assays?
TbPYK inhibitor: -23.9%

Results for Nc1nc(SCC(=O)c2cc3ccccc3o2)n[nH]1 ?
LmPK inh: 1.8%; RE007 growth inh: 5.6%; TbPYK inhibitor: -11.8%; SARS PLpro yeast-1: 0.2%; FBPA Giardia inh: inconclusive

How did CN1/C(=C\C(=S)NC(=O)c2ccccc2Cl)C(C)(C)c2ccccc21 do in these assays?
LmPK inh: 1.3%; RE007 growth inh: -0.2%; TbPYK inhibitor: -8.5%; SARS PLpro yeast-1: inconclusive; FBPA Giardia inh: -8.0%; SARS PLpro yeast-2: active

What do the screens show for `COc1ccc2nc(SCC(=O)Nc3ccccc3)[nH]c2c1`?
LmPK inh: 6.6%; RE007 growth inh: 6.6%; TbPYK inhibitor: -10.0%; FBPA Giardia inh: -9.1%; SARS PLpro yeast-2: inactive

What do the screens show for `CCOC(=O)c1cc(-c2ccc(C)cc2)n(CCC(=O)Nc2cc(Cl)ccc2C)c1C`?
TbPYK inhibitor: 4.2%

Results for CCn1nnc(-c2ccccc2NS(=O)(=O)c2ccc(S(=O)(=O)N(C)C3CCCCC3)cc2)n1 ?
LmPK inh: 15.2%; RE007 growth inh: 2.5%; TbPYK inhibitor: -0.1%; SARS PLpro yeast-1: inconclusive; FBPA Giardia inh: 1.4%; SARS PLpro yeast-2: active

Results for CCN(NC(=O)C(O)(c1ccccc1)c1ccccc1)C(=O)c1ccccc1 ?
LmPK inh: -0.7%; RE007 growth inh: 10.1%; TbPYK inhibitor: 2.5%; SARS PLpro yeast-1: 14.1µM*; FBPA Giardia inh: -1.7%; SARS PLpro yeast-2: inactive

How did Cc1ccc(NC2=C/C(=N\S(=O)(=O)c3cccs3)c3ccccc3C2=O)c(C)c1 do in these assays?
LmPK inh: -26.6%; RE007 growth inh: -15.2%; TbPYK inhibitor: -11.8%; SARS PLpro yeast-1: -72.3%; FBPA Giardia inh: inconclusive

How did Cc1cc(C)cc(-n2ccn(CC(=O)Nc3ccccc3C(F)(F)F)c(=O)c2=O)c1 do in these assays?
TbPYK inhibitor: -3.1%

How did Cc1ccc2[nH]c(=O)c(C3C(C#N)=C(N)Oc4c3ccc3cccnc43)cc2c1 (stereo unspecified) do in these assays?
LmPK inh: -2.1%; RE007 growth inh: 10.0%; TbPYK inhibitor: 53.1%; SARS PLpro yeast-1: 12.6µM*; FBPA Giardia inh: 25.9%; SARS PLpro yeast-2: active
